Laboratory results reported in PubChem BioAssay.
Activity calls are given as the source filed them.

Legend:
[1] = system: PRMT1 (protein arginine N-methyltransferase 1); test: small molecules binding arginine methyltransferase PRMT1 – biochemical, small-molecule microarray, 635 nm fluorescence, primary screen (AID 1088); details: higher = more signal;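 further: binding of Prmt1 protein to compounds spotted on small-molecule microarray slides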
[2] = growth effects on S. cerevisiae YJM789 – YJM789 clinical isolate, OD600, 24 h, basal, primary screen (AID 1089); details: higher = more signal, called active from +8 up or from −8 down;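 further: growth of clinical yeast isolate S. cerevisiae YJM 789 seeded 1000 cells per well; test concentration not given here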
[3] = S. pombe growth modifiers, basal conditions – strain 972, OD600, 24 h, no modulator, primary screen (AID 1090);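 further: basal condition with compound alone and no growth modifier present; test concentration not given here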; details: S. pombe 972 growth, higher = more signal, called active from +8 up or from −8 down
[4] = budding yeast growth modifiers under rapamycin – strain BY4716, OD600, 96 h, primary screen (AID 1091); further: test concentration not given here; details: S. cerevisiae BY4716 + rapamycin, higher = more signal, called active from +8 up or from −8 down
[5] = molecular target: Torsin-1A-interacting protein 2 (Homo sapiens) (UniProt Q8NFQ8); test: small molecules binding lysate-expressed LULL1 – cell lysate, human LULL1 lysate, 635/667 nm fluorescence, primary screen (AID 1092); details: small-molecule microarray, hLULL1 lysate binding, 635 nm fluorescence; higher = more signal;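 further: probe is lysate of COS7 cells overexpressing human LULL1; score merges per-feature 667 nm fluorescence with signal-to-noise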
[6] = optical density change of DRC41 E. coli – strain DRC41, OD650, 24 h, E. coli filamentation project, primary screen (AID 1093);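 further: MC1000 strain lacking acrAB efflux and sulA so SOS filamentation is blocked; test concentration not given here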; details: E. coli DRC41 growth, higher = more signal, called active from +8 up or from −8 down
[7] = probe aLefty2 binding to arrayed compounds – biochemical, biotinylated probe, 635/667 nm fluorescence, primary screen (AID 1094); details: small-molecule microarray, higher = more signal;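 further: score merges spot fluorescence near 667 nm with spot signal-to-noise ratio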
[8] = system: Noggin (protein binding on small-molecule microarray); test: small molecules binding Noggin protein – biochemical, 635/667 nm fluorescence, primary screen (AID 1095); details: 635 nm fluorescence, higher = more signal;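 further: score merges 667 nm feature fluorescence with signal to noise over triplicate slides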
[9] = molecular target: Neurogenic locus notch homolog protein 3 (Homo sapiens) (UniProt Q9UM47); test: small molecules binding NOTCH3 protein – biochemical, 635/667 nm fluorescence, primary screen (AID 1096); details: small-molecule microarray, 635 nm fluorescence, higher = more signal
[10] = probe aEGFR binding to arrayed compounds – biochemical, biotinylated probe, 635/667 nm fluorescence, primary screen (AID 1097); details: small-molecule microarray, higher = more signal;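 further: probe is a biotinylated anti-EGFR antibody binding compounds printed on slides; score combines fluorescence near 667 nm and signal to noise of each spot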
[11] = system: Plasmodium falciparum Sir2 (PF13_0152, Sir2A); test: Plasmodium falciparum Sir2A binding compounds – biochemical, small-molecule microarray, 635 nm fluorescence, primary screen (AID 1098); details: fluorescence 635 nm, higher = more signal;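 further: score merges spot fluorescence intensity with its signal-to-noise ratio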
[12] = probe aDKK1 binding to arrayed compounds – biochemical, biotinylated probe, 635/667 nm fluorescence, primary screen (AID 1099); details: small-molecule microarray, higher = more signal;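 further: score merges 667nm spot fluorescence with signal to noise across triplicate slides; reference of the scale not given here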
[13] = probe aCHRDL2 binding to arrayed compounds – biochemical, biotinylated probe, 635/667 nm fluorescence, primary screen (AID 1100); details: small-molecule microarray, higher = more signal
[14] = change in splice reporter luminescence, either direction, cell-based, HEK293, spliceosome inhibition project, primary screen (AID 1101); details: HEK293 splicing luciferase reporter, 24 h, higher = more signal, called active from +8 up or from −8 down;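 further: HEK293 cells carrying a splicing-competent luciferase reporter gene; test concentration not given here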
[15] = molecular target: Fibroblast growth factor 10 (Homo sapiens) (UniProt O15520); test: compounds binding fibroblast growth factor 10 – biochemical, small-molecule microarray, 635 nm fluorescence, primary screen (AID 1102); details: FGF10 binding, fluorescence 635 nm, higher = more signal
[16] = system: glycogen synthase kinase-3 (GSK3A per assay name; protocol says GSK3B); test: compounds binding glycogen synthase kinase-3 – biochemical, small-molecule microarray, 635 nm fluorescence, GSK3A, primary screen (AID 1103); details: fluorescence 635 nm, higher = more signal; further: the record names both GSK3A and GSK3B
[17] = molecular target: Epidermal growth factor receptor (Homo sapiens) (UniProt P00533); test: compounds binding epidermal growth factor receptor – biochemical, small-molecule microarray, 635 nm fluorescence, primary screen (AID 1104); details: EGFR binding, higher = more signal;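 further: score merges 667 nm emission intensity with spot signal to noise over triplicate slides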
[18] = molecular target: Follistatin-related protein 3 (Homo sapiens) (UniProt O95633); test: compounds binding follistatin-related protein 3 – biochemical, small-molecule microarray, 635 nm fluorescence, primary screen (AID 1105); details: FSTL3 binding, higher = more signal;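 further: score merges emission near 667 nm and signal to noise per printed spot across three slides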
[19] = molecular target: Dickkopf-related protein 1 (Homo sapiens) (UniProt O94907); test: small molecules binding DKK1 protein – biochemical, small-molecule microarray, 635 nm fluorescence scan, primary screen (AID 1106); details: higher = more signal;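 further: score merges emission near 667 nm with signal to noise over three replicate slides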
[20] = system: Inhibin beta A chain (activin A); test: small molecules binding activin A – biochemical, small-molecule microarray, 635 nm fluorescence scan, primary screen (AID 1107); details: INHBA, higher = more signal;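 further: mouse activin A protein probed at 4.33 µg/mL on printed slides; score merges bound-protein fluorescence near 667 nm with spot signal-to-noise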

Dickkopf-related protein 1 (Homo sapiens), sequence (O94907 whole entry, looked up): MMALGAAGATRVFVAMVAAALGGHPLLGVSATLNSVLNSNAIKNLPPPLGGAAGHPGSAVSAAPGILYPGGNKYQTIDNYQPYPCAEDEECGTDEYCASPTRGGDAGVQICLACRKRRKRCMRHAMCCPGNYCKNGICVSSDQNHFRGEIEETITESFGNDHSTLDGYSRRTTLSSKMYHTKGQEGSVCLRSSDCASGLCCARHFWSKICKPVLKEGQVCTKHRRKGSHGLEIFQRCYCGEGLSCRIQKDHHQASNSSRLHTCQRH
Fibroblast growth factor 10 (Homo sapiens), sequence (O15520 whole entry, looked up): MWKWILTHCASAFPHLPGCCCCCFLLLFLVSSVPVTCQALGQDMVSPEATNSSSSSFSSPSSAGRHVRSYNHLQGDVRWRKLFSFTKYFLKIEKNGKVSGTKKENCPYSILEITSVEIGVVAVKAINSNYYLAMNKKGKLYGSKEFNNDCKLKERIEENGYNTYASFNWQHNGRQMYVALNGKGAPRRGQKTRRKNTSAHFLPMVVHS
Epidermal growth factor receptor (Homo sapiens), sequence (P00533 whole entry, looked up): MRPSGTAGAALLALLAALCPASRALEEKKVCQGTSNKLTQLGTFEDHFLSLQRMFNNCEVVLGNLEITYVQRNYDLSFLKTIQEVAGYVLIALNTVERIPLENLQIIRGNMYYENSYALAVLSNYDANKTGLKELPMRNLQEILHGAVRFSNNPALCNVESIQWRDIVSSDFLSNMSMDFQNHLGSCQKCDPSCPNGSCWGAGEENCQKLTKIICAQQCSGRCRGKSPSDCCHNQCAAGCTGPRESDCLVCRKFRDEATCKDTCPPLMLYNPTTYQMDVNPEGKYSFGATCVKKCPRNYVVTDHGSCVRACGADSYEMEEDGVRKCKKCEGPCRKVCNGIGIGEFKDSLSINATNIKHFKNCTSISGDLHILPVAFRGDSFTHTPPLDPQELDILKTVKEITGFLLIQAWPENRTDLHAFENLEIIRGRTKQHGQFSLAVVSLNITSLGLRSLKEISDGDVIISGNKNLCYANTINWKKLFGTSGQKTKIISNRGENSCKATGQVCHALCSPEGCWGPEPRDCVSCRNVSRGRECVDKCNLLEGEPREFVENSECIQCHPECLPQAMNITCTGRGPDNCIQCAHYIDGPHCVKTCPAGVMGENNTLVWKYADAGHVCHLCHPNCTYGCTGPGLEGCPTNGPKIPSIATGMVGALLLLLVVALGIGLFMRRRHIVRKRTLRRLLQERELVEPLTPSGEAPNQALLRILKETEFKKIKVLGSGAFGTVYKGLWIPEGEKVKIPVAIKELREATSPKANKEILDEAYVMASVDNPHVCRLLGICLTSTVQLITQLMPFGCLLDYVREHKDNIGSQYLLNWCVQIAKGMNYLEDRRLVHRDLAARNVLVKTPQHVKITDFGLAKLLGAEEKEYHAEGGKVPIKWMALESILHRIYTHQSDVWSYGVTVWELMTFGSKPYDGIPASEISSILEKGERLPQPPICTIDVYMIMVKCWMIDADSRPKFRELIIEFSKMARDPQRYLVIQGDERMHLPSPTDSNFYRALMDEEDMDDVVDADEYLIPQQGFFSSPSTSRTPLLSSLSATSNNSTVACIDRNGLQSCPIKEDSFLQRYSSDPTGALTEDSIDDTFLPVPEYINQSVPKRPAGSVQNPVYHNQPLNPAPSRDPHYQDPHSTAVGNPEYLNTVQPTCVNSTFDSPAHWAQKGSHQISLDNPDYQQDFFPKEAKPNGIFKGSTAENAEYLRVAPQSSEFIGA
Follistatin-related protein 3 (Homo sapiens), sequence (O95633 whole entry, looked up): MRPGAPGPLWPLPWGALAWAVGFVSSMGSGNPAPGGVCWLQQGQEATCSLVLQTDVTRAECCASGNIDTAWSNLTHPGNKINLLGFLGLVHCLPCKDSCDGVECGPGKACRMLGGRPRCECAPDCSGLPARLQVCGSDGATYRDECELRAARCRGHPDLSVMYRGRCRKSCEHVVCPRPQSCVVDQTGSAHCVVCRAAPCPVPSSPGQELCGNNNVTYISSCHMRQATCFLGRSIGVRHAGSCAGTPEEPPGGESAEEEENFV
Torsin-1A-interacting protein 2 (Homo sapiens), sequence (Q8NFQ8 whole entry, looked up): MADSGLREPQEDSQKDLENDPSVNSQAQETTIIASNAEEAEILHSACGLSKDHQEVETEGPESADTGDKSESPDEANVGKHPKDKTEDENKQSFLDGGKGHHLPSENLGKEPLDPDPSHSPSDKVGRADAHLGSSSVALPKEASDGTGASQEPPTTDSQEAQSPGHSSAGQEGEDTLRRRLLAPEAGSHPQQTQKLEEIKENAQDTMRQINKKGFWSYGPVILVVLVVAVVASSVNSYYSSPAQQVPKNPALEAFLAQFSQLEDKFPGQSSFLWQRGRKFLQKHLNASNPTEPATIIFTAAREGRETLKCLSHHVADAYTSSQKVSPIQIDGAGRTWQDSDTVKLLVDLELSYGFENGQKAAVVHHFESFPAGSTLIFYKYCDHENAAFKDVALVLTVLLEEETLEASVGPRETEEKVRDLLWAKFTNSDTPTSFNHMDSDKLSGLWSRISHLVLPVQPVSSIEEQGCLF
Neurogenic locus notch homolog protein 3 (Homo sapiens), sequence (Q9UM47 whole entry, looked up): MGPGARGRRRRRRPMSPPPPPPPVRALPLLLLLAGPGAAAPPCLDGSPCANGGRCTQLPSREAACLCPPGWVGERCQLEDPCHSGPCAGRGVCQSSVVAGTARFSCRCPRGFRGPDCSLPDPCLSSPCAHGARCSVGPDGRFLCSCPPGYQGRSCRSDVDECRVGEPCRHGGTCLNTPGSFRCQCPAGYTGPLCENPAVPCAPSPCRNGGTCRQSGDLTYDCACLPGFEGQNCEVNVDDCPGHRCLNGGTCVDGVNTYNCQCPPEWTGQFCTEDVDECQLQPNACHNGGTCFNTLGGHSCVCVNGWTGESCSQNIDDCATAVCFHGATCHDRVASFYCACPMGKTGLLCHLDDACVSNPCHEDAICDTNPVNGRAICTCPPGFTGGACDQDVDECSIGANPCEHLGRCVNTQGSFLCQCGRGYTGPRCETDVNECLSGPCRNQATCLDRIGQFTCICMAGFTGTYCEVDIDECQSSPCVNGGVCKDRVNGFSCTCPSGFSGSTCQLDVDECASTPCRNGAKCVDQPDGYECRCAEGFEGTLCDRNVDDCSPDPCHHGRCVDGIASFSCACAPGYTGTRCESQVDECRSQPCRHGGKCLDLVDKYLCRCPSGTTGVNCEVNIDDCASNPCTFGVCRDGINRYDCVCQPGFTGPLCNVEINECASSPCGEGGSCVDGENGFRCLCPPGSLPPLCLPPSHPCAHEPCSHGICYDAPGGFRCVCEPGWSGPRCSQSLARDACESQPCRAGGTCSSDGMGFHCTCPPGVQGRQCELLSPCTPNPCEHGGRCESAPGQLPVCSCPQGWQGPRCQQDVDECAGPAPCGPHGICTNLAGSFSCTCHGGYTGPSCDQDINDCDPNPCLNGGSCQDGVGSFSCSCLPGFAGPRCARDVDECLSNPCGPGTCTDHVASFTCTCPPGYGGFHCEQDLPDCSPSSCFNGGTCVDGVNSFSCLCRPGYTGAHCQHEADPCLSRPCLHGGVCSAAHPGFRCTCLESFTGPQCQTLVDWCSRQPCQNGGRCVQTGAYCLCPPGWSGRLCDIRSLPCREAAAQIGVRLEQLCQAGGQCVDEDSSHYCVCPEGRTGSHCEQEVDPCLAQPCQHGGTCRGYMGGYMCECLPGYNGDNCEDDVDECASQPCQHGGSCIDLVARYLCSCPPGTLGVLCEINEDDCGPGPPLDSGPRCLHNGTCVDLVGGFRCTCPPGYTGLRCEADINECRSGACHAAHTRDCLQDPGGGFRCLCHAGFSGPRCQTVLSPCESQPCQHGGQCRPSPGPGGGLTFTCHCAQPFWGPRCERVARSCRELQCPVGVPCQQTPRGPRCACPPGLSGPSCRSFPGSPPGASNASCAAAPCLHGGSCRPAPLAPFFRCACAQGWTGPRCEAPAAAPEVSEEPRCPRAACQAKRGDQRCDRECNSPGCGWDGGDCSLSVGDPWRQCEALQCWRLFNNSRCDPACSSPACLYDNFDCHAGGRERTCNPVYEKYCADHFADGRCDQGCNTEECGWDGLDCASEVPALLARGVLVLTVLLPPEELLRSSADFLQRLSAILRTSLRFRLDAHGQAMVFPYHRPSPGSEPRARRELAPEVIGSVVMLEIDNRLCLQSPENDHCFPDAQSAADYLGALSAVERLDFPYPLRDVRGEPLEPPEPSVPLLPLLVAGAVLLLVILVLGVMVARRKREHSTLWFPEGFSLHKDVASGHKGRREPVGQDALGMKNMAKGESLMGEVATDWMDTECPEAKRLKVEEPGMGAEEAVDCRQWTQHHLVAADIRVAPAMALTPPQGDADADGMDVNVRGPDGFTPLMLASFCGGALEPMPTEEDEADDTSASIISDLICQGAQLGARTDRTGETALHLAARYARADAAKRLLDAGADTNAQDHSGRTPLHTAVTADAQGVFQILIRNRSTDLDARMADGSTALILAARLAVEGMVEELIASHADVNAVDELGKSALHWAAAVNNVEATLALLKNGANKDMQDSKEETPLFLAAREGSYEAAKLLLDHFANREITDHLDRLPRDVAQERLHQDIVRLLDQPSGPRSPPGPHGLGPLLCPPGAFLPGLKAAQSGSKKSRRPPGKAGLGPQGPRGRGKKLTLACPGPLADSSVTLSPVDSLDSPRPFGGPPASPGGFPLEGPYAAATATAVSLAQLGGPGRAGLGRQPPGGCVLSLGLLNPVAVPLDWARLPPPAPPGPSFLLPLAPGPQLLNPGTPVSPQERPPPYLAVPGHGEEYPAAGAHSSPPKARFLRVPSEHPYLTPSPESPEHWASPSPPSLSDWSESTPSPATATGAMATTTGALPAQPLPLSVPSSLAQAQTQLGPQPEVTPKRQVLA

SMILES: O=C1O[C@H](c2ccccc2)[C@H](c2ccccc2)N2[C@H]1[C@@H](C(=O)NC[C@H](O)c1ccccc1)[C@]1(C(=O)Nc3ccccc31)[C@H]2c1ccccc1OCCO
- composite z-score [1]: 1.55
- z-score [2]: 0.837 (inactive)
- z-score [3]: 0.468 (inactive)
- z-score [4]: 4.03 (inactive)
- composite z-score [5]: 2.92
- z-score [6]: 2.05 (inactive)
- composite z-score [7]: -0.181
- composite z-score [8]: 1.71
- composite z-score [9]: 0.723
- composite z-score [10]: -0.109
- composite z-score [11]: 1.61
- composite z-score [12]: -0.0915
- composite z-score [13]: 0.499
- z-score [14]: -2.06 (inactive)
- composite z-score [15]: 0.561
- composite z-score [16]: 0.447
- composite z-score [17]: 0.0728
- composite z-score [18]: 0.263
- composite z-score [19]: -0.0453
- composite z-score [20]: 0.914

SMILES: C=CC[C@]1(C(=O)N2CCOCC2)N=C(c2ccc(OCCCO)cc2)O[C@H]1c1ccccc1CN=[N+]=[N-]
- composite z-score [1]: 1.53
- z-score [2]: -0.819 (inactive)
- z-score [3]: -1.63 (inactive)
- z-score [4]: -0.119 (inactive)
- composite z-score [5]: 3.49
- z-score [6]: 0.191 (inactive)
- composite z-score [7]: 0.0503
- composite z-score [8]: 1.57
- composite z-score [9]: 1.05
- composite z-score [10]: -0.0111
- composite z-score [11]: 1.55
- composite z-score [12]: 0.0557
- composite z-score [13]: 0.948
- z-score [14]: -0.244 (inactive)
- composite z-score [15]: 1.24
- composite z-score [16]: 0.0251
- composite z-score [17]: -0.124
- composite z-score [18]: 0.879
- composite z-score [19]: -0.121
- composite z-score [20]: 0.58

SMILES: C=CCC(OC(C)=O)[C@@H]1[C@@H](N(Cc2ccc(-c3ccccc3)cc2)C(=O)c2cccc3ccccc23)c2cc(OCCCO)ccc2N1C(=O)c1ccc2ccccc2n1 (stereo not given in full)
- composite z-score [1]: 0.171
- z-score [2]: -0.288 (inactive)
- z-score [3]: -0.283 (inactive)
- z-score [4]: -0.291 (inactive)
- composite z-score [5]: 0.53
- z-score [6]: 0.488 (inactive)
- composite z-score [7]: 0.0469
- composite z-score [8]: -0.0394
- composite z-score [9]: 0.336
- composite z-score [10]: 0.045
- composite z-score [11]: -0.0429
- composite z-score [12]: 0.0158
- composite z-score [13]: 0.308
- z-score [14]: -0.379 (inactive)
- composite z-score [15]: -0.142
- composite z-score [16]: 0.124
- composite z-score [17]: 0.0271
- composite z-score [18]: -0.0464
- composite z-score [19]: -0.196
- composite z-score [20]: 1.24

SMILES: O=c1c2ccc(Br)cc2nc(-c2ccccc2)n1Cc1cccc(O)c1
- composite z-score [1]: 0.529
- z-score [2]: -1.52 (inactive)
- z-score [3]: -2.91 (inactive)
- z-score [4]: -0.511 (inactive)
- composite z-score [5]: 1.86
- z-score [6]: 1.38 (inactive)
- composite z-score [7]: -0.0614
- composite z-score [8]: -0.0706
- composite z-score [9]: 0.343
- composite z-score [10]: -0.0721
- composite z-score [11]: 0.524
- composite z-score [12]: 0.864
- composite z-score [13]: 0.715
- z-score [14]: -0.376 (inactive)
- composite z-score [15]: 0.528
- composite z-score [16]: 0.476
- composite z-score [17]: 0.145
- composite z-score [18]: 0.547
- composite z-score [19]: 0.0301
- composite z-score [20]: 0.41

SMILES: COCCCNC(=O)[C@@]1(Cc2ccccc2)COC(c2ccc(OCCCO)cc2)=N1
- composite z-score [1]: 1.49
- z-score [2]: -1.29 (inactive)
- z-score [3]: -1.98 (inactive)
- z-score [4]: -1.27 (inactive)
- composite z-score [5]: 3.55
- z-score [6]: 1.47 (inactive)
- composite z-score [7]: 0.0634
- composite z-score [8]: -0.233
- composite z-score [9]: 0.117
- composite z-score [10]: -0.0828
- composite z-score [11]: 1.7
- composite z-score [12]: 0.583
- composite z-score [13]: 1.11
- z-score [14]: -0.37 (inactive)
- composite z-score [15]: 0.505
- composite z-score [16]: 0.384
- composite z-score [17]: -0.715
- composite z-score [18]: -0.776
- composite z-score [19]: -0.688
- composite z-score [20]: 0.065

SMILES: COc1cccc(C[C@H]2C[C@@H](CO[Si](C(C)C)(C(C)C)C(C)C)N3C(=O)[C@]4(C(C)=O)O[C@]23[C@H]2C(=O)N(C)C(=O)[C@H]24)c1
- composite z-score [1]: 1.49
- z-score [2]: 0.481 (inactive)
- z-score [3]: 1.38 (inactive)
- z-score [4]: 1.25 (inactive)
- composite z-score [5]: 0.622
- z-score [6]: -1.11 (inactive)
- composite z-score [7]: -0.0942
- composite z-score [8]: 1
- composite z-score [9]: 1.13
- composite z-score [10]: -0.0175
- composite z-score [11]: 0.817
- composite z-score [12]: -0.0616
- composite z-score [13]: -0.463
- z-score [14]: -1.29 (inactive)
- composite z-score [15]: 0.759
- composite z-score [16]: 1.02
- composite z-score [17]: 0.468
- composite z-score [18]: 1.09
- composite z-score [19]: 0.53
- composite z-score [20]: -0.254

SMILES: CN1C(=O)C2C=CC(C(O)COCc3ccccc3)N(Nc3ccccc3)C2C1=O (stereo not given)
- composite z-score [1]: 0.691
- z-score [2]: 0.12 (inactive)
- z-score [3]: 1.15 (inactive)
- z-score [4]: -0.116 (inactive)
- composite z-score [5]: 3.54
- z-score [6]: -0.309 (inactive)
- composite z-score [7]: 0.147
- composite z-score [8]: 0.28
- composite z-score [9]: 0.896
- composite z-score [10]: -0.0232
- composite z-score [11]: 0.867
- composite z-score [12]: -0.109
- composite z-score [13]: 0.285
- z-score [14]: 1.43 (inactive)
- composite z-score [15]: 0.558
- composite z-score [16]: 0.453
- composite z-score [17]: 0.132
- composite z-score [18]: 1.06
- composite z-score [19]: 0.0378
- composite z-score [20]: 1.18

SMILES: COc1ccc([Si](C)(C)[C@@H]2[C@@H](CC(=O)N(CCO)Cc3ccccc3)O[C@]3(C(=O)N(Cc4ccc(N5CCOC5=O)cc4)c4ccccc43)[C@H]2C)cc1
- composite z-score [1]: 1.44
- z-score [2]: -0.677 (inactive)
- z-score [3]: 0.303 (inactive)
- z-score [4]: 2.92 (inactive)
- composite z-score [5]: 2.13
- z-score [6]: -0.249 (inactive)
- composite z-score [7]: -0.0887
- composite z-score [8]: 0.806
- composite z-score [9]: 0.643
- composite z-score [10]: -0.0343
- composite z-score [11]: 0.851
- composite z-score [12]: 0.232
- composite z-score [13]: 0.0947
- z-score [14]: 0.24 (inactive)
- composite z-score [15]: 0.472
- composite z-score [16]: 0.218
- composite z-score [17]: 0.467
- composite z-score [18]: 1.09
- composite z-score [19]: 0.71
- composite z-score [20]: 0.529

SMILES: CCOC(=O)C[C@H]1[C@H](OC(=O)Cc2ccc3c(c2)OCO3)[C@@H](NC(=O)c2ccccc2)c2cc(OCCCO)ccc2N1C(=O)c1ccc2ccccc2n1
- composite z-score [1]: 0.4
- z-score [2]: -2.25 (inactive)
- z-score [3]: -1.2 (inactive)
- z-score [4]: -0.433 (inactive)
- composite z-score [5]: 1.13
- z-score [6]: 1.45 (inactive)
- composite z-score [7]: -0.0179
- composite z-score [8]: 0.196
- composite z-score [9]: 0.0199
- composite z-score [10]: -0.147
- composite z-score [11]: 0.347
- composite z-score [12]: -0.0053
- composite z-score [13]: -0.329
- z-score [14]: -2.44 (inactive)
- composite z-score [15]: 0.274
- composite z-score [16]: 0.329
- composite z-score [17]: 0.548
- composite z-score [18]: 0.0676
- composite z-score [19]: 0.328
- composite z-score [20]: 0.318

SMILES: COC(=O)[C@@]1(Cc2ccccc2)[C@H]2c3cc(C(=O)N(C)C)n(Cc4ccccn4)c3C[C@H]2CN1C(=O)c1ccccc1
- composite z-score [1]: 0.664
- z-score [2]: 0.249 (inactive)
- z-score [3]: 0.87 (inactive)
- z-score [4]: 0.963 (inactive)
- composite z-score [5]: 3.68
- z-score [6]: -0.537 (inactive)
- composite z-score [7]: 0.506
- composite z-score [8]: -0.793
- composite z-score [9]: 1.11
- composite z-score [10]: 0.309
- composite z-score [11]: 1.57
- composite z-score [12]: 1.44
- composite z-score [13]: 1.37
- z-score [14]: -1.58 (inactive)
- composite z-score [15]: 0.548
- composite z-score [16]: 0.225
- composite z-score [17]: -0.805
- composite z-score [18]: 0.155
- composite z-score [19]: -1.09
- composite z-score [20]: 0.46
